# Results published in PubChem BioAssay AID1233 (SRMLSC, 2008).
# Potency and affinity values are given separately. Activity calls are given as the source filed them.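 The calls were made as follows: active = a dose-response curve fit returns a half-maximal inhibitory concentration, extrapolated values included; inactive = the fit returns no such concentration.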
# Biological target: HMG-CoA reductase [Enterococcus faecalis] (UniProt Q9FD70)
# Assay: class II HMG-CoA reductase inhibition potency – biochemical, Enterococcus faecalis, confirmation (AID 1233);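 also: 0% = full reaction carrier wells and 100% = background wells lacking mevalonate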
# Details: purified E. faecalis HMGR, NADPH absorbance 340 nm kinetics; series mostly up to 100 µM; inhibition: at the top concentration
row,Structure (SMILES),inhibition
1,CCCNCc1cc(OC)c(OCc2ccccc2)cc1Br,-4.86% (inactive)
2,O=C(COCc1nc2ccccc2c(=O)[nH]1)NCC1CCCCC1,-3.54% (inactive)
3,CCn1c(C)nc2cc(S(=O)(=O)C(F)(F)C(F)C(F)(F)F)ccc21 (stereo not drawn),-0.73% (inactive)
4,Cc1ccc(S(=O)(=O)N(C)Cc2ccc(-c3nnco3)cc2)cc1,-3.48% (inactive)
5,Cc1cc(C)n(C2CC(=O)N(c3ccccc3)C2=O)n1 (stereo not drawn),-1.73% (inactive)
6,CN(C)C(CNC(=O)CCOc1ccccc1)c1ccco1 (stereo not drawn),-5.01% (inactive)
7,COc1cc(OC)c(OC)cc1/C=N/NC(=S)NCCN1CCOCC1,-0.02% (inactive)
8,Cc1nc([N+](=O)[O-])c(Br)n1CC(=O)c1cccc([N+](=O)[O-])c1,-5.09% (inactive)
9,Cc1cc(=O)[nH]c(SCCOc2ccc3c(c2)CCC3)n1,-3.48% (inactive)
10,Cc1ccc(S(=O)(=O)NCCCCCC(=O)N(C)C)cc1,-2.88% (inactive)
11,Cc1[nH][nH]c(=O)c1C(c1c(C)[nH][nH]c1=O)c1cn(Cc2ccc(Cl)c(Cl)c2)c2ccccc12,-7.14% (inactive)
12,O=C(CCCn1ncn2c(cc3occc32)c1=O)N1CCc2ccccc2C1,-2.7% (inactive)
13,COc1cccc(Nc2nc(C)cc(C)c2C#N)c1,0.73% (inactive)
14,CCN(CC)S(=O)(=O)c1cccc(C(=O)N[C@H](C(=O)Nc2nc3ccccc3s2)C(C)C)c1,-9.14% (inactive)
15,COc1ccccc1N(CC(O)CN(c1ccccc1)S(C)(=O)=O)S(=O)(=O)c1ccccc1 (stereo not drawn),0.06% (inactive)
16,C[C@H]1[C@H](C)CC[C@]2(C(=O)O)CC[C@]3(C)C(=CC[C@@H]4[C@@]5(C)C[C@@H](O)[C@H](O)C(C)(C)[C@@H]5CC[C@]43C)[C@H]12,-8.57% (inactive)
17,COCCOC(=O)c1c(NC(=O)CN2CCOCC2)sc(C(N)=O)c1C,-6.21% (inactive)
18,COc1ccc(CCNC(=O)c2ccccc2Cl)cc1OC,-0.95% (inactive)
19,CCc1cccc2c(C#N)cn(CCOc3ccccc3OC)c12,-1.17% (inactive)

row,Structure (SMILES),inhibition
1,COC(=O)[C@@]1(Cc2ccc(OC)cc2)[C@H]2c3cc(C(=O)N(C)C)n(CCc4ccc(OC)c(Br)c4)c3C[C@H]2CN1C(=O)c1ccccc1,-3.7% (inactive)
2,Cc1ccc(Cc2cncc(O)c2)cc1S(=O)(=O)O,0.13% (inactive)
3,O=C(CN1CCN(c2ncc(C(F)(F)F)cc2Cl)CC1)NC(=O)NCc1ccccc1,0.06% (inactive)
4,COc1ccc(C(=O)/C=C/c2ccc(N3CCCCC3)c([N+](=O)[O-])c2)c(OC)c1,-3.89% (inactive)
5,COc1ccc(-c2csc(N(CC3CCCO3)C(=O)c3ccco3)n2)cc1 (stereo not drawn),3.37% (inactive)
6,N#CC(c1ccc(Cl)cc1)c1nc2ccccc2nc1C(F)(F)F (stereo not drawn),-0.91% (inactive)
7,O=C(CSc1nnnn1-c1ccccc1)Nc1ccc(N2CCOCC2)c(Cl)c1,-8.15% (inactive)
8,Cc1ccc(-c2nc3cccnc3s2)cc1NS(=O)(=O)c1ccc2c(c1)CCCC2,0.8% (inactive)
9,O=C(Cc1ccc2c(c1)CCCC2)Nc1ccccc1Cl,2.77% (inactive)
10,S=C(NCCc1ccccc1)N1CCN(Cc2ccccc2)CC1,-0.76% (inactive)
11,O=C(CN1CCN(Cc2ccc(F)cc2Cl)C1=O)NCCc1ccc(Cl)cc1,-0.91% (inactive)
12,Cc1ccc(C(=O)c2c(NC(=O)c3ccccc3)sc(C)c2C)cc1,-8.21% (inactive)
13,Cc1ccc(C(C(=O)NC(C)(C)C)N(Cc2ccc3c(c2)OCO3)C(=O)c2ccc(CN3CCOCC3)o2)o1 (stereo not drawn),-7.02% (inactive)
14,CCCCOC(=O)NCN1C(=O)C2C3C=CC(C3)C2C1=O (stereo not drawn),0.54% (inactive)
15,O=C(Nc1ccccc1)C(Cc1ccccc1)NC(=O)C12CC3CC(CC(C3)C1)C2 (stereo not drawn),-2.25% (inactive)
16,COC(=O)c1ccccc1NC(=O)NCc1ccco1,-2.25% (inactive)
17,CCc1nc(N)nc(N)c1-c1ccc(Cl)cc1,-0.14% (inactive)
18,O=C(CSc1nc(-c2ccccc2)cs1)N1CCc2ccccc21,-6.01% (inactive)
19,CC(C)OCP(=O)(c1ccccc1)c1ccccc1,-1.06% (inactive)
